Laboratory results: the supplement of paper PMC3334620
Over roughly 33,000 sequences, “E-score (-0.5 to 0.5)” has its median near -0.011; the highest 2% begin near 0.28. This excerpt belongs to a sample that is enriched for the highest values.

molecular target: T1, Gcr1 (UniProt P07261); experiment: PBM E-score (8-mer binding enrichment) (E-score (-0.5 to 0.5)); higher = stronger / more preferred TF binding; conditions: protein concentration: 100 nM; construct: GST-full length
T1 sequence: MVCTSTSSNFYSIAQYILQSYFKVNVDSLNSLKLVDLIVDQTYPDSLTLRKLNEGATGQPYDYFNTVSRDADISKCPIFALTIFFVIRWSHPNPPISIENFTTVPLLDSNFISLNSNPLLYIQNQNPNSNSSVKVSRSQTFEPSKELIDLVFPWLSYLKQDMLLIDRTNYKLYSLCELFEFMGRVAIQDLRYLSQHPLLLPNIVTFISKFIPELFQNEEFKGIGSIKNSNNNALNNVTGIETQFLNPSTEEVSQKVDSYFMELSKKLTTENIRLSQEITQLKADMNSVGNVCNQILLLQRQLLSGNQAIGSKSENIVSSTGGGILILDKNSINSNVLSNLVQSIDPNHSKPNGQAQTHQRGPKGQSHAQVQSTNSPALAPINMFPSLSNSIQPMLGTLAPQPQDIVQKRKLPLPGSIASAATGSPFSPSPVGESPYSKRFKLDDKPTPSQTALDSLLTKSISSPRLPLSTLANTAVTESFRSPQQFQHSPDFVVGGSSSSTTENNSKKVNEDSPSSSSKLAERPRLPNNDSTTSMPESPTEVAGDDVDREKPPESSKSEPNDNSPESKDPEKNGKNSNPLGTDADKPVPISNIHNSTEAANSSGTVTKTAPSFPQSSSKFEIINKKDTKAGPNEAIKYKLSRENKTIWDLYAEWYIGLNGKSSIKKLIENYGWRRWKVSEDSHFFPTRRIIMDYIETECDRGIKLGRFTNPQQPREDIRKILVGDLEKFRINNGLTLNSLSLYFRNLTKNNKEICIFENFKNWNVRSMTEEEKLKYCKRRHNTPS
Protocol: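 Universal 'all 10-mer' protein binding microarrays (Agilent AMADID 015681) probed with GST-tagged S. cerevisiae TFs (full-length or DBD) made by in vitro transcription/translation (PURExpress), about 100-200 nM. Bound TF was detected with fluorescent anti-GST. Each ungapped 8-mer (which stands for itself and its reverse complement) is scored by the PBM enrichment score (E-score), a modified Wilcoxon-Mann-Whitney statistic from -0.5 to +0.5, computed with the Universal PBM Analysis Suite. Scale: above 0.35 generally sequence-specific binding.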

Sequence | PBM E-score
AGAAGTTA | 0.0491
ACAAGATA | 0.102
ATAGTAGG | 0.051
GCGTCTCC | 0.317
CGCCTGTC | -0.105
ACGTCCTA | 0.0954
GATAACCC | -0.017
ACTTCTAA | 0.0859
ACGTGTTA | -0.0746
CGCTTTCC | -0.0681
GCGGCGCA | -0.064
AGGAACCG | 0.139
AAAGGGTT | -0.0414
CAAAGTGG | 0.00098
CTTCCGAC | -0.00712
CAATGGCA | -0.159
CTGTTGAA | 0.0369
TCAGGCCA | -0.118
AATTAGGT | 0.0846
CGTAAGAG | -0.199
CGACGTCC | 0.0613
AACTGATC | -0.114
CAGAACCC | 0.208
ATTAGCTG | 0.107
GATTCCCA | 0.334

Sequence | PBM E-score
GAAGCTAC | 0.323
ACTCTTCA | -0.15
CGCATCCG | 0.221
CAGCAACG | 0.0545
GTATCGCA | -0.00444
CCGGAGAA | -0.189
CCGCTTCC | 0.346
CTGCCGAA | -0.0682
AGCTTACG | 0.0302
AGGGATCC | 0.286
GGAACCCA | 0.394
AAGTTCAA | 0.0288
ACGCAGCC | 0.304
GACATTCA | -0.094
GTTTTGGA | 0.122
GAGGAAGA | 0.171
ATGACATA | 0.127
CAGATGCC | 0.217
CCCTGTAC | -0.0614
AAAAAGCT | -0.183
AAGGCGGT | 0.00689
CGACGAAG | -0.219
AAGCAGAT | -0.03
GGTCGGAC | -0.206
GGAGCCAC | 0.289

Sequence | PBM E-score
GCGGCAAC | 0.0813
TCGTATAA | 0.286
GCGCCTAC | 0.256
CACGCCTC | -0.0746
AGGCCAGC | -0.196
ATCCAAAA | 0.282
CTCTCCAA | -0.0761
AGGGCGCA | -0.0301
AAGAAGCT | 0.386
AATGGCGC | 0.253
CACCAAAG | 0.047
AGATCCCC | 0.156
CGATTCCA | 0.178
CAAGTCAA | -0.0468
GGTGAGGA | -0.0681
AATCTCGC | -0.0134
CTGTCTTA | 0.0396
CACGCCGC | 0.151
CATGCGTC | -0.0513
ATGGCATC | 0.175
CCTATAGA | 0.286
ACGTCCCA | -0.153
CGAAGCCC | 0.268
CGGGAACC | 0.289
CCTCTATA | 0.266

Sequence | PBM E-score
GCACCAAC | 0.197
AATTCCAC | 0.191
ACCAATGG | 0.0385
CTTTACTC | -0.104
CCTGCCAC | 0.0404
AATTCGAT | -0.0107
TACCAGGA | 0.19
CCGGTTGC | 0.317
ACCCCGCC | 0.0633
CGGGATCA | 0.245
AAGAAACC | 0.0595
GAGGAATA | -0.146
CTGTTCCC | -0.0872
AGGCTTCG | 0.00576
ACCCGGCA | 0.125
CGCATCCA | 0.323
AGCGTCCA | 0.437
AGAGGGAA | -0.176
CTAATTTC | 0.189
AGCAACCA | 0.349
ACTCAACA | 0.122
AGGCGCTC | -0.0859
GCAGGAAC | -0.0184
GGATCAAC | -0.00409
TGAGCACA | -0.235

Sequence | PBM E-score
GCATCCGA | 0.33
CGGCGCGC | 0.193
AGGCGCCA | 0.268
CCGGCGCA | -0.0778
CCGCTTCG | 0.0926
TGAAACAA | 0.0585
CCCGAATA | 0.334
GATGCCGA | 0.335
CGCATCGA | 0.0887
CGGAATAA | -0.168
CGCCATAG | -0.14
ACCGGACT | -0.0693
AATGGGAG | 0.0925
GCACGCCC | -0.122
CGATCCAA | 0.0146
CTTTCTAC | 0.0892
AGGAAGTC | 0.337
GGCTGCCA | 0.418
CGTGGGGA | 0.0446
ATAATTAT | 0.297
CAGCACCC | 0.277
AGCACCAG | 0.156
AACTAAAT | 0.123
CGCTGAGC | 0.0119
ACACGTGG | 0.0635

Sequence | PBM E-score
TAATGGAA | 0.28
CCTCGAGC | -0.102
CCGTTGAC | -0.121
ACGAAGCA | -0.12
GCGCATAC | 0.0321
GCACGCTA | -0.0819
CCTTCCGA | -0.12
CCAGTTGA | -0.0652
CTGATCTC | -0.125
GTAGTGTA | -0.0351
GCGAATTA | -0.00089
CCCAGCTA | -0.0278
AAATCTGG | 0.292
CTGGCAGA | 0.0263
AGCTTCGG | 0.17
ACCTCTAA | 0.16
ACAGACAT | -0.144
AGATCTGG | 0.00449
AAAGCTCC | -0.0149
CCGGCAGC | 0.292
ACGGAACC | 0.0697
CGCAGCCC | 0.324
CCAGAGCG | -0.144
ATTTGGGA | 0.301
ACAGCGGT | -0.219

Sequence | PBM E-score
CTGGCACA | -0.0796
AGGCGCCC | 0.384
CGGGCTTC | 0.415
CAGGGTGC | 0.234
AAGCATCA | -0.0253
AAGGGAAC | 0.0126
CAGATACA | 0.0958
GCGGCGAC | 0.148
AGCAGCTA | 0.273
CTAGTGGA | 0.298
CTGATGGC | -0.068
ACGCCGGA | 0.0899
CTAGTGTA | 0.127
GGCAATGA | -0.202
ATAGGATA | -0.0284
AGACGCCA | 0.283
CAGGCAGC | 0.285
CAGGTATC | 0.311
CGTGCCGA | -0.0978
ATGGGCTC | 0.102
AGTGGTGA | 0.0333
ACAGCCGC | -0.0946
